This is an account of results in PubChem BioAssay (NCATS).

Records with an inconclusive call do not appear. Calls of active or inactive are those of the source. Calls come from the whole dose curve; as a rule, active = well fitted curve in the direction sought with a large enough effect; inconclusive = small, poorly fitted or top-dose-only effect, or another doubt; inactive = no such curve, though single readings can be large; an effect the other way counts as inactive or inconclusive.

The nature of experiment [1]: Cell Viability - LYMP2-019 (AID 973). Note: nearly all actives have a fitted effect of over 55% in size. The method, boiled down:
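Human lymphoblastoid cells were seeded at 2500 cells/well, preincubated 5 hr at 37 C, then exposed to compounds for 24 hr at 37 C in complete medium. Intracellular ATP was measured by CellTiter-Glo luminescence; AC50 from Hill fits.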

Experiment [2] is described as follows: Cell Viability - LYMP2-021 (AID 974).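 Note: compound exposure lasts 24 hours at 37 °C; nearly all actives have a fitted effect of over 55% in size.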 A digest of the protocol: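 Human lymphoblastoid cells (2500/well) were preincubated 5 hr at 37 C, then exposed to compounds for 24 hr at 37 C in complete medium. Intracellular ATP was read by CellTiter-Glo luminescence; AC50 came from Hill-equation fits of concentration-response data.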
Experiment [3] is described as follows: Cell Viability - LYMP2-023 (AID 975).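 Note: cellular ATP measured by luciferase luminescence as viability proxy; nearly all actives have a fitted effect of over 55% in size.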 The method, boiled down:
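Human lymphoblastoid cells (2500/well) were preincubated 5 hr at 37 C, then exposed to compounds for 24 hr at 37 C in complete medium. Cellular ATP was read by CellTiter-Glo luminescence, and AC50 came from Hill-equation fits.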

Experiment [4] is described as follows: Cell Viability - LYMP2-025 (AID 976). The method, boiled down: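 Human lymphoblastoid LYMP2-025 cells (2500/well) were pre-incubated 5 hr at 37 C, then treated with compounds for 24 hr at 37 C in complete medium. Viability was read as intracellular ATP by CellTiter-Glo luminescence; AC50 from Hill fits.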
Experiment [5] is described as follows: Cell Viability - LYMP2-002 (AID 977). A digest of the protocol:
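Luminescent ATP readout (CellTiter-Glo, 30 min room temperature) after 24 h compound exposure at 37 C of a human lymphoblastoid line, 2500 cells/well. AC50 values derived by standard Hill fitting of qHTS concentration-response data.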

Experiment [6] can be described thus: Cell Viability - LYMP2-006 (AID 978). Note: nearly all actives have a fitted effect of over 60% in size. A digest of the protocol:
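qHTS, 1536-well; 2500 cells/well, 5 hr 37 C; cpd 24 hr 37 C; CellTiter-Glo 30 min RT; luminescence. Tetraoctylammonium bromide pos. ctrl. AC50 via Hill eqn.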

The nature of experiment [7]: Cell Viability - LYMP2-007 (AID 979).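 Note: cells exposed to compound for 24 h before reading; nearly all actives have a fitted effect of over 60% in size.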 The method, boiled down: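 Human lymphoblastoid cells (2500/well) were plated in complete medium, incubated 5 hr at 37 C, then exposed to compounds for 24 hr at 37 C. Intracellular ATP was read by CellTiter-Glo luminescence after 30 min at room temperature; AC50 from Hill fits.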
Experiment [8] in a line: Cell Viability - LYMP2-008 (AID 980). Note: nearly all actives have a fitted effect of over 60% in size. The method, boiled down: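 Human lymphoblastoid cells (2500/well) were plated, held 5 hr at 37 C, then exposed to compounds for 24 hr at 37 C in complete medium. Intracellular ATP was read by CellTiter-Glo luminescence; AC50 from Hill-fitted concentration-response.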
A short description of experiment [9]: Cell Viability - LYMP2-010 (AID 981). Note: nearly all actives have a fitted effect of over 55% in size. The method, boiled down:
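Human lymphoblastoid LYMP2-010 cells (2500/well) were preincubated 5 hr at 37 C, then exposed to compounds for 24 hr at 37 C in complete medium. Intracellular ATP was measured by CellTiter-Glo luminescence after 30 min at room temperature; AC50 from Hill-fitted concentration-response.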

The nature of experiment [10]: Cell Viability - LYMP2-012 (AID 982).
Experiment [11] is described as follows: Cell Viability - LYMP2-018 (AID 985).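 Note: compound exposure lasted 24 hr at 37 °C; nearly all actives have a fitted effect of over 50% in size.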 A digest of the protocol:
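Human lymphoblastoid cells (2500/well) were pre-incubated 5 hr at 37 C, then exposed to compounds for 24 hr at 37 C in complete medium. Viability was read as intracellular ATP by CellTiter-Glo luminescence; AC50 values came from Hill-equation fits.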

Experiment [12] is described as follows: Cell Viability - LYMP2-020 (AID 986). Note: nearly all actives have a fitted effect of over 55% in size. A digest of the protocol:
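Human lymphoblastoid cells, 2500/well, were pre-incubated 5 hr at 37 C, then exposed to compounds for 24 hr at 37 C in complete medium. Intracellular ATP was read by CellTiter-Glo luminescence, and AC50 was derived by Hill fitting of concentration-response data.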

The nature of experiment [13]: Cell Viability - LYMP2-022 (AID 987). Note: nearly all actives have a fitted effect of over 55% in size. A digest of the protocol: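 Human lymphoblastoid cells, 2500/well, preincubated 5 hr at 37 C, then exposed to compounds over a concentration range for 24 hr at 37 C in complete medium. Viability read as intracellular ATP by CellTiter-Glo luminescence after 30 min at room temperature; AC50 from Hill fits.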
Experiment [14] is described as follows: Cell Viability - LYMP2-024 (AID 988). Note: nearly all actives have a fitted effect of over 60% in size. A digest of the protocol: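 Human lymphoblastoid cells (2500/well) in complete medium were preincubated 5 hr at 37 C, then exposed to compounds for 24 hr at 37 C. Intracellular ATP was read by CellTiter-Glo luminescence; AC50 from Hill-equation fits of concentration-response data.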
A short description of experiment [15]: Cell Viability - LYMP2-026 (AID 989). Note: nearly all actives have a fitted effect of over 50% in size. A digest of the protocol:
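Human lymphoblastoid cells (2500/well) in complete medium were preincubated 5 hr at 37 C, then exposed to compounds for 24 hr at 37 C. Cellular ATP was read by CellTiter-Glo luminescence; AC50 from Hill-equation fits of concentration-response data.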

The nature of experiment [16]: Cell Viability - LYMP1-002 - Assay at 24 hr (AID 993). The method, boiled down: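 Human lymphoblastoid LYMP1-002 cells, 2500/well in complete medium, were treated with compounds for 24 h at 37 C; intracellular ATP was read by CellTiter-Glo luminescence. AC50 values came from Hill-equation fits of qHTS concentration-response data.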
A short description of experiment [17]: Cell Viability - LYMP1-002 - Assay at 40 hr (AID 994). Note: nearly all actives have a fitted effect of over 60% in size. A digest of the protocol:
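Human lymphoblastoid cells, 2500/well in complete medium, were preincubated 5 hr at 37 C, then exposed to compounds for 40 hr at 37 C. Intracellular ATP was read by CellTiter-Glo luminescence after 30 min at room temperature; AC50 from Hill-equation fits.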

The next experiment has as its system CP194. The experiment in a line: qHTS profiling for inhibitors of Plasmodium falciparum proliferation (AID 504749). Note: nearly all actives have a fitted effect of over 60% in size. Note: potency is the fitted concentration of half-maximal effect. The following applies: P. falciparum in erythrocytes, SYBR Green DNA, 72 h; series mostly up to 28.7 µM. A digest of the protocol:
(§1)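 P. falciparum-infected erythrocytes (0.3% parasitemia, 2.5% hematocrit final) were exposed to compounds for 72 h at 37 C in 5% CO2, then lysed with SYBR Green buffer overnight at room temperature; parasite DNA fluorescence was normalized to artemisinin and DMSO controls.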

Another experiment concerns CP201. The experiment is described as above. The note with it: P. falciparum in erythrocytes, SYBR Green DNA, 72 h; series mostly up to 28.7 µM. A digest of the protocol:
as §1

Another experiment relates to CP268. The description is as above. The following applies: P. falciparum in erythrocytes, SYBR Green DNA, 72 h; series mostly up to 28.7 µM. A digest of the protocol:
as §1

For the compound `O[C@@H]([C@H](O)[C@@H](O)CBr)[C@@H](O)CBr`, the Potency entry in experiment [1], in experiment [2], in experiment [3], in experiment [4], in [5] and in experiment [6] was “inactive” in each case. Moreover, the Potency entry in experiment [7], in experiment [8], in [9], in experiment [10], in [11] and in experiment [12] was “inactive” in each case. The Potency entry in [13], in experiment [14], in experiment [15], in [16] and in experiment [17] was “inactive” throughout.

On to `CCC(=O)O[C@@H](OP(=O)(CCCCc1ccccc1)CC(=O)N1C[C@H](C2CCCCC2)C[C@H]1C(=O)O)C(C)C` (some centres undefined), for which the Potency result in the experiment on CP194, in the experiment on CP201 and in the experiment on CP268 was “inactive” throughout.

Regarding `Cc1cc(CC(C)CC(C)(C)C)n(O)c(=O)c1` (centres undefined), the figures for the Potency with CP194, in the experiment with CP201 and in the experiment on CP268 were 4.26 µM (active), 4.78 µM (active) and 2.69 µM (active), respectively.

`CN1CC[C@H](CN2c3ccccc3Sc3ccccc32)C1`: the Potency in the experiment on CP268 was 15.1 µM (active).

Take `CCCCOCCO`: the Potency result in experiment [1], in experiment [2], in [3], in experiment [4], in [5] and in [6] was “inactive” each time. Also, the Potency entry in experiment [7], in [8], in experiment [9], in experiment [10], in [11] and in [12] was “inactive” throughout. The Potency entry in experiment [13], in experiment [14], in [15], in experiment [16] and in [17] was “inactive” throughout.

For the compound `Cc1c(N=C=O)cccc1N=C=O`, the Potency entry in experiment [1], in [2], in experiment [3], in [4], in experiment [5] and in experiment [6] was “inactive” throughout. Besides, the Potency entry in [7], in experiment [8], in experiment [9], in experiment [10], in [11] and in experiment [12] was “inactive” each time. Moreover, the Potency entry in experiment [13], in experiment [14], in experiment [15], in experiment [16] and in [17] was “inactive” in each case.

In the case of `COC(=O)c1ccc(C=O)cc1`, the Potency entry in [1], in [2], in experiment [3], in experiment [4], in [5] and in experiment [6] was “inactive” throughout. Besides, the Potency result in [7], in experiment [8], in experiment [9], in experiment [10], in experiment [11] and in [12] was “inactive” in each case. For the same compound, the Potency result in experiment [13], in experiment [14], in experiment [15], in [16] and in experiment [17] was “inactive” each time.

On to `C1OCOCO1`, for which the Potency result in experiment [1], in experiment [2], in experiment [3], in [4], in experiment [5] and in experiment [6] was “inactive” throughout. For the same compound, the Potency entry in experiment [7], in experiment [8], in experiment [9], in [10], in experiment [11] and in [12] was “inactive” each time. For the same compound, the Potency result (in [13]; in experiment [14]; in [15]; in experiment [16]; in experiment [17]; in the experiment on CP201) was “inactive” each time. In the experiment on CP268, the Potency result is “inactive”.
